Measurements taken from PubChem BioAssay (Tox21).
Values without a mark were called inactive. Results filed as inconclusive are left out. Entries that show only a call come without a potency. Activity calls are given as the source filed them. Unless noted, the call rests on the fitted dose curve; in most records, active means well fitted curve in the direction sought with a large enough effect in the repeat runs; inconclusive means weak or mixed curves; inactive means no such curve, though single readings can be large; an effect the other way counts as inactive or inconclusive.

How the values were obtained:
[1] = target: Estrogen receptor beta (Homo sapiens) (UniProt Q92731); assay: qHTS assay to identify small molecule agonists of the estrogen receptor beta (ER-beta) signaling pathway (AID 1259377; active means well fitted activation curve with a large enough effect in the signal ratio in the repeat runs, not every such curve was filed as active; the % refers to the signal ratio; further: potency means the concentration at half of the fitted maximal effect)
Chain of Estrogen receptor beta (Homo sapiens) (Q92731 whole entry, looked up): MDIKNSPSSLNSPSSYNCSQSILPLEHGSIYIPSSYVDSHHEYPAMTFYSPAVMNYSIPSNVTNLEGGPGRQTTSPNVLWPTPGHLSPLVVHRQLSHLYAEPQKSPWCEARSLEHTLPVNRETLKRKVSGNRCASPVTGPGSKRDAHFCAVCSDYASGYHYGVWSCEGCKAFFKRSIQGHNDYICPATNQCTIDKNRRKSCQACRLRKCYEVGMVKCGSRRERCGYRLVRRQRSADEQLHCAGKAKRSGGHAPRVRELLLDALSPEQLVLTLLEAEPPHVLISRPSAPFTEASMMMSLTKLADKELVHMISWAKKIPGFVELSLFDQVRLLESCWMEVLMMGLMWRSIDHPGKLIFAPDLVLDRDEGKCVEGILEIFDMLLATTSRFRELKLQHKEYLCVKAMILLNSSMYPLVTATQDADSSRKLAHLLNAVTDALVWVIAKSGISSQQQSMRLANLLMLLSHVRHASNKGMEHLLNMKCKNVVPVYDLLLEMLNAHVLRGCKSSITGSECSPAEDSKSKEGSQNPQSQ
Outline: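 ER-beta-UAS-bla HEK293T (GripTite) cells carrying a UAS-driven beta-lactamase reporter, in medium with 2% charcoal-stripped FBS, were exposed to compounds for 16 hr at 37C; LiveBLAzer B/G FRET substrate was then added and fluorescence read after 2 hours at room temperature.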

[2] = target: Estrogen receptor beta (Homo sapiens) (UniProt Q92731); assay: qHTS assay to identify small molecule antagonists of the estrogen receptor beta (ER-beta) signaling pathway (AID 1259378; active means well fitted inhibition curve with a large enough effect in the signal ratio in the repeat runs, not every such curve was filed as active; the % refers to the signal ratio; further: potency means the concentration at half of the fitted maximal effect)
Outline: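 ER-beta-UAS-bla HEK293T cells in 2% charcoal-stripped FBS medium treated with compound plus 1nM final 17-beta-estradiol for 16 hr at 37C. Beta-lactamase reporter read by FRET substrate fluorescence after 2 hours at room temperature.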

[3] = qHTS assay to identify small molecule agonists of the estrogen receptor beta (ER-beta) signaling pathway - cell viability counter screen (AID 1259380); further: nearly all actives have a fitted effect of over 30% in size; further: potency means the concentration at half of the fitted maximal effect
Outline: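 Compounds dissolved in DMSO were pin-transferred onto ER-beta-UAS-bla HEK293T cells that had settled 6 hr, and exposure ran 16 hr at 37C. Following the reporter read, CellTiter-Glo luminescence after 30 min at room temperature indicated cytotoxicity.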

[4] = qHTS assay to identify small molecule antagonists of the estrogen receptor beta (ER-beta) signaling pathway - cell viability counter screen (AID 1259382); further: series mostly up to about 92 µM; nearly all actives have a fitted effect of over 55% in size
Outline: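 CellTiter-Glo ATP luminescence measured after the LiveBLAzer read in the same wells; ER-beta-UAS-bla HEK293T cells, 16 hr compound treatment with 1nM 17-beta-estradiol agonist at 37C, 5% CO2.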

[5] = target: Estrogen receptor (Homo sapiens) (UniProt P03372); assay: qHTS assay to identify small molecule agonists of the estrogen receptor alpha (ER-alpha) signaling pathway in the presence of an antagonist (AID 1259383; calls by dose curve; further: top concentration of the series differs between compounds; nearly all actives have a fitted effect of over 15% in size)
Chain of Estrogen receptor (Homo sapiens) (P03372 whole entry, looked up): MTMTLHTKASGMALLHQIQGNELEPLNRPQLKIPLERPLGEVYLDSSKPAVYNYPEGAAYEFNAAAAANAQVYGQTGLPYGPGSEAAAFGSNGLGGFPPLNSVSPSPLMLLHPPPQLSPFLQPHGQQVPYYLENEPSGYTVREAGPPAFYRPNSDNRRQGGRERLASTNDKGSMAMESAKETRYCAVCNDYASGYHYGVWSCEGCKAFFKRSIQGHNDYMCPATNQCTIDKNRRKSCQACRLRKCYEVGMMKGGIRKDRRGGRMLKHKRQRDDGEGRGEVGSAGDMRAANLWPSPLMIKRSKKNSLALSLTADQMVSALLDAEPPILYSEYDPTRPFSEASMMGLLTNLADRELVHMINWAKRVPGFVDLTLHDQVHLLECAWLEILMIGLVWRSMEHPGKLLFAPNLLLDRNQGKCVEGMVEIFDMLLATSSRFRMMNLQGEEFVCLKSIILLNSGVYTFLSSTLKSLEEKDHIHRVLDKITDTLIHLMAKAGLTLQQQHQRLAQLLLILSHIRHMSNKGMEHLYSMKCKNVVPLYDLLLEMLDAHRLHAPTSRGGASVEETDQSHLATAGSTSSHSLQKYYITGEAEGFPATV
Outline: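 Luminescent ERE-luciferase reporter, VM7Luc4E2 cells (endogenous ER-alpha); 10.0nM ICI-182,780 final; 15-point compound titration; 22hr at 37C; ONE-Glo, 30min RT.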

[6] = qHTS assay to identify small molecule agonists or antagonists of the thyroid stimulating hormone receptor (TSHR) signaling pathway - wild type cell line counter screen (AID 1259384; calls by dose curve)
Outline: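 Wild-type Hek293 cells, 800/well, 18 h at 37C, then compound with Ro20-1724 for 30 min RT. cAMP by HTRF (cAMP-d2/anti-cAMP cryptate), 1 h RT, fluorescence read. 15 concentrations, triplicates.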

[7] = target: Thyrotropin receptor (Homo sapiens) (UniProt P16473); assay: qHTS assay to identify small molecule antagonists of the thyroid stimulating hormone receptor (TSHR) signaling pathway (AID 1259385; calls by dose curve; further: nearly all actives have a fitted effect of over 20% in size)
Chain of Thyrotropin receptor (Homo sapiens) (P16473 whole entry, looked up): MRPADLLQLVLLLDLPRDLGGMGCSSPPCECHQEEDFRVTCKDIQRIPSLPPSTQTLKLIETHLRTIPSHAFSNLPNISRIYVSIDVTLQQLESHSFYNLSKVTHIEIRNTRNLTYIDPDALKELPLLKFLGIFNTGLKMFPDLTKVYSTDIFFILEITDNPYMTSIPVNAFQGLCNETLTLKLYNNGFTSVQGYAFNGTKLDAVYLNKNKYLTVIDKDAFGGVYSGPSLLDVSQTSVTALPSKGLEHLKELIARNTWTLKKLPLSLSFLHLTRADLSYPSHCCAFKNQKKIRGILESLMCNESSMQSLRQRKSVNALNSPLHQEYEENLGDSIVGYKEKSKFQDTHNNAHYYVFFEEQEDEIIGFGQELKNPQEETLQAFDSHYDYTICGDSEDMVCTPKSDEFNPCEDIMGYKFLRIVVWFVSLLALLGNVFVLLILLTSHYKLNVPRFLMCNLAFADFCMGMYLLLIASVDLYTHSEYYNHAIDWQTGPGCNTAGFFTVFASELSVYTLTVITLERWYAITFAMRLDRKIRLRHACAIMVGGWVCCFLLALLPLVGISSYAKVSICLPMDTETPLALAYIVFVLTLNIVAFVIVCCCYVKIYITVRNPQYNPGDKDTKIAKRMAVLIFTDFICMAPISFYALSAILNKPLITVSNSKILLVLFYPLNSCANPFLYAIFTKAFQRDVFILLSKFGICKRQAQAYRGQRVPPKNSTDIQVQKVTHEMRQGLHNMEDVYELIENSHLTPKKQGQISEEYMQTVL
Outline: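 TSHR-HEK293 cells (800/well) plated 18 h, then compounds with Ro20-1724 and TSH at 1.5 ng/mL final, 30 min at room temperature. cAMP quantified by HTRF (cAMP-d2/anti-cAMP-cryptate, 1 h); 15 concentrations in triplicate.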

[8] = qHTS assay to identify small molecule agonists of the estrogen receptor alpha (ER-alpha) signaling pathway in the presence of an antagonist - cell viability counter screen (AID 1259386);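 further: cells exposed to compounds for 22 h at 37 °C before the viability read; nearly all actives have a fitted effect of over 30% in size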; further: potency means the concentration at half of the fitted maximal effect
Outline: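 Using estrogen-depleted VM7Luc4E2 cells, the 15-concentration compound series was applied together with 10.0nM ICI-182,780 and incubated 22hr at 37C/5% CO2. Cell viability was then scored by CellTiter-Fluor.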

[9] = qHTS assay to identify small molecule agonists of the androgen receptor (AR) signaling pathway in the presence of an antagonist - cell viability counter screen (AID 1259379); further: nearly all actives have a fitted effect of over 25% in size; further: potency means the concentration at half of the fitted maximal effect
Outline: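 Each compound was tested at 15 concentrations on MDA-kb2 cells in the presence of 3.0uM nilutamide. Viability was measured by CellTiter-Fluor fluorescence after a 16 hr incubation at 37C in a CO2-free atmosphere.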

[10] = target: Androgen receptor (Homo sapiens) (UniProt P10275); assay: qHTS assay to identify small molecule agonists of the androgen receptor (AR) signaling pathway in the presence of an antagonist (AID 1259381; calls by dose curve; further: nearly all actives have a fitted effect of over 15% in size)
Chain of Androgen receptor (Homo sapiens) (P10275 whole entry, looked up): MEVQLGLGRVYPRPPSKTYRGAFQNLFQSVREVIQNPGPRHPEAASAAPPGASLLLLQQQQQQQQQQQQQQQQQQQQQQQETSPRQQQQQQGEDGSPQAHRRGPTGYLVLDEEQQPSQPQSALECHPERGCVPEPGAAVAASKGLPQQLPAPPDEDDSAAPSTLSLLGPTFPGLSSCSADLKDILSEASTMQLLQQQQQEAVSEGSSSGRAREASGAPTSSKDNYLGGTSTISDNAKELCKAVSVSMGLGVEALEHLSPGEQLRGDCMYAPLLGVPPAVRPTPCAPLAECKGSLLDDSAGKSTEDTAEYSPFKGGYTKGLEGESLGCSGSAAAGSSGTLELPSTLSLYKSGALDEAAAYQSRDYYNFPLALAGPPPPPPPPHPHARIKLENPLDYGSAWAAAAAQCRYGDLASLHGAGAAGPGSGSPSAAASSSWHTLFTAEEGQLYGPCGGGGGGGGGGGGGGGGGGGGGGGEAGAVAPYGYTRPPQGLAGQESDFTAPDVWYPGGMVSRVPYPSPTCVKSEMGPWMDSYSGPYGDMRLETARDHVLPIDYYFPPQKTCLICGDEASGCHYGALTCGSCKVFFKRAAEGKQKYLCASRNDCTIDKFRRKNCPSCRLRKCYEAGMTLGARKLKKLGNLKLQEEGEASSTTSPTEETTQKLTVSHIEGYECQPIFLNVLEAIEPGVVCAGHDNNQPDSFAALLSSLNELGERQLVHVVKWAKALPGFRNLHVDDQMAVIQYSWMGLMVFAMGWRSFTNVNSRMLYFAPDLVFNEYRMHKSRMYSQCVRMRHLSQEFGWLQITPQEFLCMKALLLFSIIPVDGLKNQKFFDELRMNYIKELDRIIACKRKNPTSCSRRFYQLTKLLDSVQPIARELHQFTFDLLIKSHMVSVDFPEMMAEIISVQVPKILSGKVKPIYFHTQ
Outline: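 Plated MDA-kb2 cells (3,000/well) were pre-incubated 5hr, given nilutamide (3.0uM final) or buffer, then dosed with compounds in DMSO at 15 concentrations. Luciferase activity was quantified by luminescence after 16hr at 37C.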

Structure (SMILES)	Potency [1]	Potency [2]	Potency [3]	Potency [4]	Potency [5]	Potency [6]	Potency [7]	Potency [8]	Potency [9]	Potency [10]
Cc1oc(-c2ccccc2)nc1CCOc1cccc2c1ccn2CCC(=O)O	inactive	30.6 µM (active)	10.9 µM (active)	inactive	inactive	inactive	inactive	19.3 µM (active)	–	–
Nc1cccc(S(=O)(=O)c2cccc(N)c2)c1	inactive	–	inactive	inactive	inactive	inactive	inactive	inactive	inactive	–
O=C(Nc1ccccc1)c1ccccc1O	inactive	–	–	inactive	–	–	–	–	61.1 µM (active)	inactive
CC(C)CC(=O)C1C(=O)c2ccccc2C1=O	inactive	–	–	inactive	inactive	inactive	–	–	inactive	inactive
CCCCc1nc2cccnc2n1Cc1ccc(-c2ccccc2-c2nnn[nH]2)cc1	inactive	–	–	–	inactive	inactive	–	–	inactive	–
COc1cc(C(=O)OCCCN2CCCN(CCCOC(=O)c3cc(OC)c(OC)c(OC)c3)CC2)cc(OC)c1OC	inactive	inactive	23.7 µM (active)	–	inactive	inactive	inactive	13.3 µM (active)	–	inactive
COc1cc2nc(N3CCN(C(=O)C4COc5ccccc5O4)CC3)nc(N)c2cc1OC (centres undefined)	inactive	–	inactive	–	–	inactive	–	inactive	inactive	–
CC(C)OC(=O)C(C)N(C(=O)c1ccccc1)c1ccc(F)c(Cl)c1 (centres undefined)	inactive	–	inactive	inactive	–	–	–	inactive	inactive	–
OC(CN1CCC(Cc2ccc(F)cc2)CC1)c1ccc(Cl)cc1 (centres undefined)	inactive	inactive	inactive	–	–	–	–	inactive	–	inactive
CC(C)=CCC/C(C)=C/CC/C(C)=C/CO	inactive	–	–	inactive	–	inactive	inactive	–	inactive	–
Nc1ncn([C@H]2C[C@H](O)[C@@H](CO)O2)c(=O)n1	inactive	–	inactive	inactive	–	–	–	inactive	inactive	–
OCCN1CCN(CCCN2c3ccccc3C=Cc3ccccc32)CC1	inactive	–	5.31 µM (active)	–	inactive	inactive	inactive	–	inactive	–
CC(=O)c1ccc2c(c1)N(CCCN1CCC(CCO)CC1)c1ccccc1S2	inactive	15 µM (active)	26.6 µM (active)	–	inactive	–	–	–	–	–
C#C[C@]1(O)CC[C@H]2[C@@H]3CCc4cc(OC5CCCC5)ccc4[C@H]3CC[C@@]21C	6.68 µM (active)	–	29.8 µM (active)	–	–	inactive	–	inactive	inactive	–
CC(=O)NO	inactive	–	inactive	inactive	–	inactive	inactive	inactive	inactive	–
CCCCCCCCCCO[C@@H]1O[C@H](CO)[C@@H](O)[C@H](O)[C@H]1O	inactive	–	inactive	inactive	inactive	inactive	inactive	inactive	inactive	–
C=CC(=O)OCCOc1ccccc1	inactive	inactive	–	–	–	–	inactive	inactive	inactive	–
CCN(CC)c1ccc2c(-c3ccccc3C(=O)O)c3ccc(=[N+](CC)CC)cc-3oc2c1	inactive	–	8.63 µM (active)	–	inactive	–	–	6.11 µM (active)	9.69 µM (active)	–
CCCCCCCCCc1ccc(OCCOCCO)cc1	inactive	–	20.4 µM (active)	–	–	inactive	–	22.8 µM (active)	5.74 µM (active)	inactive
CCCCCCCCCCCCN1CCCCCC1=O	inactive	–	30.6 µM (active)	inactive	–	inactive	–	inactive	inactive	–
CCCCC(CC)CN1C(=O)C2C3C=CC(C3)C2C1=O (centres undefined)	inactive	–	–	–	inactive	inactive	inactive	–	inactive	–
Cc1c(N)cccc1[N+](=O)[O-]	–	inactive	inactive	inactive	inactive	inactive	inactive	inactive	inactive	–
CC(=O)c1ccc2c(c1)N(CCCN(C)C)c1ccccc1S2	inactive	–	–	–	inactive	inactive	inactive	inactive	inactive	–
